{"source": "PubChem BioAssay AID1159580", "about": "(chemical genetic matrix, 2015)", "test": "chemical genetic growth profiling, strain panel (AID 1159580);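 note: tested at 20 µM; growth read once vehicle control cultures reached saturation at 30 °C; 1 = growth at the plate median or of vehicle wells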", "conditions": "growth OD", "note": "Several values for one entry are separate records, joined by “and”; a condition that tells them apart may be missing. Equal entries are not always repeated. In all, about 5,500 compounds went through this assay and about 2,000 (36%) were called active. Inconclusive results (about 18%) are left out. Some of the results follow. A number with no mark means an inactive call. Cut-off read from the data, not from the text of the source: active = normalized growth mostly below about 0.91 (no sharp cut-off); inconclusive = no clear call, values can overlap the other calls; inactive = mostly above about 0.92.", "data": [{"compound": "O=C(/C=C/c1ccc(O)cc1)c1ccc(O)cc1O", "values": [{"measurement": "normalized growth", "setting": "S. cerevisiae deletion strains, locus YJR075W, strain HOC1, stronger effect = lower value", "result": "0.985 and 0.976"}, {"measurement": "normalized growth", "setting": "S. cerevisiae deletion strains, locus YKL009W, strain mrt4, stronger effect = lower value", "result": 0.947}, {"measurement": "normalized growth", "setting": "S. cerevisiae deletion strains, locus YKL068W, stronger effect = lower value", "result": 0.95}, {"measurement": "normalized growth", "setting": "S. cerevisiae deletion strains, locus YKL085W, strain MDH1 (second series), stronger effect = lower value", "result": 0.965}, {"measurement": "normalized growth", "setting": "S. cerevisiae deletion strains, locus YKL085W, strain MDH1, stronger effect = lower value", "result": 0.965}, {"measurement": "normalized growth", "setting": "S. cerevisiae deletion strains, locus YKL160W, strain elf1, stronger effect = lower value", "result": 0.988}, {"measurement": "normalized growth", "setting": "S. cerevisiae deletion strains, locus YKL190W, strain CNB1, stronger effect = lower value", "result": 0.993}, {"measurement": "normalized growth", "setting": "S. cerevisiae deletion strains, locus YKR001C, strain vps1, stronger effect = lower value", "result": "0.887 (active)"}, {"measurement": "normalized growth", "setting": "S. cerevisiae deletion strains, locus YKR026C, strain gcn3, stronger effect = lower value", "result": 1.01}, {"measurement": "normalized growth", "setting": "S. cerevisiae deletion strains, locus YKR091W, strain srl3, stronger effect = lower value", "result": 1.01}, {"measurement": "normalized growth", "setting": "S. cerevisiae deletion strains, locus YLL001W, strain dnm1, stronger effect = lower value", "result": 1.01}, {"measurement": "normalized growth", "setting": "S. cerevisiae deletion strains, locus YLL026W, stronger effect = lower value", "result": 1}, {"measurement": "normalized growth", "setting": "S. cerevisiae deletion strains, locus YLL041C, strain sdh2, stronger effect = lower value", "result": 1.01}, {"measurement": "normalized growth", "setting": "S. cerevisiae deletion strains, locus YLR027C, strain aat2, stronger effect = lower value", "result": 0.978}, {"measurement": "normalized growth", "setting": "S. cerevisiae deletion strains, locus YLR039C, strain RIC1, stronger effect = lower value", "result": 0.942}, {"measurement": "normalized growth", "setting": "S. cerevisiae deletion strains, locus YLR058C, strain SHM2, stronger effect = lower value", "result": 1.01}, {"measurement": "normalized growth", "setting": "S. cerevisiae deletion strains, locus YLR102C, strain apc9, stronger effect = lower value", "result": 0.953}, {"measurement": "normalized growth", "setting": "S. cerevisiae deletion strains, locus YLR113W, strain HOG1, stronger effect = lower value", "result": 0.927}, {"measurement": "normalized growth", "setting": "S. cerevisiae deletion strains, locus YLR221C, strain rsa3, stronger effect = lower value", "result": 0.987}, {"measurement": "normalized growth", "setting": "S. cerevisiae deletion strains, locus YLR258W, strain gsy2, stronger effect = lower value", "result": 1.01}, {"measurement": "normalized growth", "setting": "S. cerevisiae deletion strains, locus YLR262C, strain YPT6 (second series), stronger effect = lower value", "result": 1.02}, {"measurement": "normalized growth", "setting": "S. cerevisiae deletion strains, locus YLR262C, strain YPT6, stronger effect = lower value", "result": 1.02}, {"measurement": "normalized growth", "setting": "S. cerevisiae deletion strains, locus YLR268W, strain sec22, stronger effect = lower value", "result": 0.957}, {"measurement": "normalized growth", "setting": "S. cerevisiae deletion strains, locus YLR320W, strain mms22, stronger effect = lower value", "result": 1.01}, {"measurement": "normalized growth", "setting": "S. cerevisiae deletion strains, locus YLR330W, strain CHS5, stronger effect = lower value", "result": 0.985}, {"measurement": "normalized growth", "setting": "S. cerevisiae deletion strains, locus YLR342W, strain FKS1 (second series), stronger effect = lower value", "result": 0.981}, {"measurement": "normalized growth", "setting": "S. cerevisiae deletion strains, locus YLR342W, strain FKS1, stronger effect = lower value", "result": 1}, {"measurement": "normalized growth", "setting": "S. cerevisiae deletion strains, locus YLR357W, strain rsc2, stronger effect = lower value", "result": 0.997}, {"measurement": "normalized growth", "setting": "S. cerevisiae deletion strains, locus YLR370C, strain arc18, stronger effect = lower value", "result": 1.02}, {"measurement": "normalized growth", "setting": "S. cerevisiae deletion strains, locus YLR371W, strain rom2, stronger effect = lower value", "result": "0.9 (active)"}, {"measurement": "normalized growth", "setting": "S. cerevisiae deletion strains, locus YLR384C, strain iki3, stronger effect = lower value", "result": 1.01}, {"measurement": "normalized growth", "setting": "S. cerevisiae deletion strains, locus YLR418C, strain cdc73, stronger effect = lower value", "result": 0.86}, {"measurement": "normalized growth", "setting": "S. cerevisiae deletion strains, locus YML016C, strain PPZ1, stronger effect = lower value", "result": 0.986}, {"measurement": "normalized growth", "setting": "S. cerevisiae deletion strains, locus YML032C, strain rad52, stronger effect = lower value", "result": 0.984}, {"measurement": "normalized growth", "setting": "S. cerevisiae deletion strains, locus YML120C, strain ndi1, stronger effect = lower value", "result": 0.995}, {"measurement": "normalized growth", "setting": "S. cerevisiae deletion strains, locus YML124C, strain tub3, stronger effect = lower value", "result": 0.964}, {"measurement": "normalized growth", "setting": "S. cerevisiae deletion strains, locus YMR058W, strain fet3, stronger effect = lower value", "result": 1.02}, {"measurement": "normalized growth", "setting": "S. cerevisiae deletion strains, locus YMR078C, strain ctf18, stronger effect = lower value", "result": 0.954}, {"measurement": "normalized growth", "setting": "S. cerevisiae deletion strains, locus YMR125W, strain sto1, stronger effect = lower value", "result": 0.992}, {"measurement": "normalized growth", "setting": "S. cerevisiae deletion strains, locus YMR129W, stronger effect = lower value", "result": 1.03}, {"measurement": "normalized growth", "setting": "S. cerevisiae deletion strains, locus YMR205C, strain PFK2, stronger effect = lower value", "result": 0.967}, {"measurement": "normalized growth", "setting": "S. cerevisiae deletion strains, locus YMR223W, strain ubp8, stronger effect = lower value", "result": 0.967}, {"measurement": "normalized growth", "setting": "S. cerevisiae deletion strains, locus YMR231W, strain pep5, stronger effect = lower value", "result": 1.01}, {"measurement": "normalized growth", "setting": "S. cerevisiae deletion strains, locus YMR263W, strain SAP30, stronger effect = lower value", "result": 0.989}, {"measurement": "normalized growth", "setting": "S. cerevisiae deletion strains, locus YMR307W, strain GAS1, stronger effect = lower value", "result": 1.08}, {"measurement": "normalized growth", "setting": "S. cerevisiae deletion strains, locus YNL067W, strain RPL9B, stronger effect = lower value", "result": 1.01}, {"measurement": "normalized growth", "setting": "S. cerevisiae deletion strains, locus YNL071W, strain lat1, stronger effect = lower value", "result": 0.996}, {"measurement": "normalized growth", "setting": "S. cerevisiae deletion strains, locus YNL128W, strain TEP1, stronger effect = lower value", "result": 0.964}, {"measurement": "normalized growth", "setting": "S. cerevisiae deletion strains, locus YNL153C, strain GIM3, stronger effect = lower value", "result": 1.03}, {"measurement": "normalized growth", "setting": "S. cerevisiae deletion strains, locus YNL175C, strain NOP13, stronger effect = lower value", "result": 0.979}, {"measurement": "normalized growth", "setting": "S. cerevisiae deletion strains, locus YNL183C, strain NPR1, stronger effect = lower value", "result": 0.944}, {"measurement": "normalized growth", "setting": "S. cerevisiae deletion strains, locus YNL197C, strain WHI3, stronger effect = lower value", "result": 0.992}, {"measurement": "normalized growth", "setting": "S. cerevisiae deletion strains, locus YNL209W, strain ssb2, stronger effect = lower value", "result": 1}, {"measurement": "normalized growth", "setting": "S. cerevisiae deletion strains, locus YNL224C, strain SQS1, stronger effect = lower value", "result": 0.976}, {"measurement": "normalized growth", "setting": "S. cerevisiae deletion strains, locus YNL233W, strain BNI4, stronger effect = lower value", "result": 0.975}, {"measurement": "normalized growth", "setting": "S. cerevisiae deletion strains, locus YNL248C, strain rpa49, stronger effect = lower value", "result": 1.04}, {"measurement": "normalized growth", "setting": "S. cerevisiae deletion strains, locus YNL250W, strain rad50, stronger effect = lower value", "result": 0.961}, {"measurement": "normalized growth", "setting": "S. cerevisiae deletion strains, locus YNL271C, strain bni1, stronger effect = lower value", "result": 0.965}, {"measurement": "normalized growth", "setting": "S. cerevisiae deletion strains, locus YNL298W, strain CLA4, stronger effect = lower value", "result": 0.99}, {"measurement": "normalized growth", "setting": "S. cerevisiae deletion strains, locus YNL307C, strain MCK1, stronger effect = lower value", "result": 0.968}, {"measurement": "normalized growth", "setting": "S. cerevisiae deletion strains, locus YNL322C, strain KRE1 (second series), stronger effect = lower value", "result": 1}, {"measurement": "normalized growth", "setting": "S. cerevisiae deletion strains, locus YNR049C, strain mso1, stronger effect = lower value", "result": 1.01}, {"measurement": "normalized growth", "setting": "S. cerevisiae deletion strains, locus YNR052C, strain pop2, stronger effect = lower value", "result": 1.01}, {"measurement": "normalized growth", "setting": "S. cerevisiae deletion strains, locus YOL012C, strain htz1", "result": 1.77}, {"measurement": "normalized growth", "setting": "S. cerevisiae deletion strains, locus YOL147C, strain pex11, stronger effect = lower value", "result": 0.969}, {"measurement": "normalized growth", "setting": "S. cerevisiae deletion strains, locus YOR001W, strain rrp6, stronger effect = lower value", "result": 1.02}, {"measurement": "normalized growth", "setting": "S. cerevisiae deletion strains, locus YOR061W, strain CKA2, stronger effect = lower value", "result": 0.988}, {"measurement": "normalized growth", "setting": "S. cerevisiae deletion strains, locus YOR069W, strain VPS5, stronger effect = lower value", "result": 0.976}, {"measurement": "normalized growth", "setting": "S. cerevisiae deletion strains, locus YOR070C, strain gyp1, stronger effect = lower value", "result": 1}, {"measurement": "normalized growth", "setting": "S. cerevisiae deletion strains, locus YOR080W, strain dia2, stronger effect = lower value", "result": 1.01}, {"measurement": "normalized growth", "setting": "S. cerevisiae deletion strains, locus YOR083W, strain WHI5 (second series), stronger effect = lower value", "result": 0.982}, {"measurement": "normalized growth", "setting": "S. cerevisiae deletion strains, locus YOR083W, strain WHI5, stronger effect = lower value", "result": 0.974}, {"measurement": "normalized growth", "setting": "S. cerevisiae deletion strains, locus YOR106W, strain vam3, stronger effect = lower value", "result": 0.988}, {"measurement": "normalized growth", "setting": "S. cerevisiae deletion strains, locus YOR136W, strain idh2, stronger effect = lower value", "result": 0.974}, {"measurement": "normalized growth", "setting": "S. cerevisiae deletion strains, locus YOR144C, strain elg1, stronger effect = lower value", "result": 0.99}, {"measurement": "normalized growth", "setting": "S. cerevisiae deletion strains, locus YOR184W, strain ser1, stronger effect = lower value", "result": 0.93}, {"measurement": "normalized growth", "setting": "S. cerevisiae deletion strains, locus YOR231W, strain MKK1, stronger effect = lower value", "result": 0.874}, {"measurement": "normalized growth", "setting": "S. cerevisiae deletion strains, locus YOR265W, strain rbl2, stronger effect = lower value", "result": 1.02}, {"measurement": "normalized growth", "setting": "S. cerevisiae deletion strains, locus YOR270C, strain vph1, stronger effect = lower value", "result": 1.04}, {"measurement": "normalized growth", "setting": "S. cerevisiae deletion strains, locus YOR290C, strain snf2, stronger effect = lower value", "result": 0.976}, {"measurement": "normalized growth", "setting": "S. cerevisiae deletion strains, locus YOR316C, strain cot1, stronger effect = lower value", "result": 0.962}, {"measurement": "normalized growth", "setting": "S. cerevisiae deletion strains, locus YPL051W, strain arl3, stronger effect = lower value", "result": 0.975}, {"measurement": "normalized growth", "setting": "S. cerevisiae deletion strains, locus YPL055C, strain LGE1, stronger effect = lower value", "result": 0.977}, {"measurement": "normalized growth", "setting": "S. cerevisiae deletion strains, locus YPL078C, strain atp4, stronger effect = lower value", "result": 0.99}, {"measurement": "normalized growth", "setting": "S. cerevisiae deletion strains, locus YPL106C, strain sse1, stronger effect = lower value", "result": 0.982}, {"measurement": "normalized growth", "setting": "S. cerevisiae deletion strains, locus YPL240C, strain hsp82, stronger effect = lower value", "result": 1.01}, {"measurement": "normalized growth", "setting": "S. cerevisiae deletion strains, locus YPL256C, strain CLN2, stronger effect = lower value", "result": 0.877}, {"measurement": "normalized growth", "setting": "S. cerevisiae deletion strains, locus YPR119W, strain clb2, stronger effect = lower value", "result": 0.949}, {"measurement": "normalized growth", "setting": "S. cerevisiae deletion strains, locus YPR141C, strain kar3, stronger effect = lower value", "result": 0.972}, {"measurement": "normalized growth", "setting": "S. cerevisiae deletion strains, locus YPR163C, strain tif3, stronger effect = lower value", "result": 0.976}, {"measurement": "normalized growth", "setting": "S. cerevisiae deletion strains, locus YPR167C, strain met16, stronger effect = lower value", "result": 0.966}, {"measurement": "normalized growth", "setting": "S. cerevisiae deletion strains, strain wtn01, stronger effect = lower value", "result": 0.94}, {"measurement": "normalized growth", "setting": "S. cerevisiae strains, strain wild type, stronger effect = lower value", "result": 0.991}]}]}
